Structures are written as SMILES. Inconclusive results are not listed. Where a call stands in place of a potency, no number is given. The source made the active and inactive calls. Calls come from the whole dose curve; as a rule, active = well fitted activation curve with a large enough effect in the repeat runs; inconclusive = weak or mixed curves; inactive = flat fitted curve, though single readings scatter.
Potency is the fitted concentration of half-maximal effect.

The test is described as follows: A CellTox Green Cytotoxicity Assay to monitor cytotoxicity in HEK293 cells - 8 hour (AID 1224884). Note: nearly all actives have a fitted effect of over 35% in size. The settings on record: CellTox Green fluorescence; series mostly up to 76.8 µM. An excerpt:
National Center for Advancing Translational Sciences [NCATS]
NIH Chemical Genomics Center [NCGC]
U.S. Environmental Protection Agency [EPA]
National Institutes of Environmental Health Sciences [NIEHS]
National Toxicology Program [NTP]
Cell-based models are critical for drug discovery. Determining the natural cytotoxic effects resulting from test compounds is an essential research activity. A CellTox Green Cytotoxicity Assay to monitor cytotoxicity in real time of continues cell culture during 40 hours of the compound treatment was used to screen Tox21 10K library compounds in Hek293 cells. CellTox Green Cytotoxicity Assay is a nonlytic, homogeneous, biofluorescent method to measure cytotoxicity in cell culture after experimental manipulation. The assay system uses a proprietary asymmetric cyanine dye that is excluded from viable cells but preferentially stains the dead cell's DNA. […] Viable cells produce no appreciable increases in fluorescence. Therefore, the fluorescence signal produced by the binding interaction with dead cell DNA is proportional to cytotoxicity.
The mixture of Hek293 cell suspension and reagents were dispensed at 600cells/6 ul/well in 1536-well tissue culture treated black solid bottom plates using a Multidrop dispenser. After the assay plates were incubated at a 37 C/5% CO2 incubator for 5 hours, 23 nL of compounds dissolved in DMSO, positive and negative controls was transferred to the assay plate by a pintool work station. The plates were incubated at 37 C for 40 hours. The fluorescence intensity were measured at 0h, 8h, 16h, 24h, 32h and 40h time points using ViewLux plate reader during compound treatment.
As to `COC(=O)CCc1ccc(OCC(O)CNC(C)C)cc1` (stereo not given), the Potency result is “inactive”.
For `CN(CCOc1ccc(NS(C)(=O)=O)cc1)CCc1ccc(NS(C)(=O)=O)cc1` the value was “inactive”.
For `OC[C@H](Cc1cccc(O)c1)[C@H](CO)Cc1cccc(O)c1` the value was “inactive”; for `COCCOCCOCCOCCO`, “inactive”.
Take `CC(C)C(=O)OCCc1ccccc1`: the Potency entry was “inactive”.
For `Nc1nnc(-c2cccc(Cl)c2Cl)c(N)n1` the value was “inactive”; for `C[C@@H]1O[C@@H](O[C@@H]2[C@@H](O)[C@H](OCCc3ccc(O)c(O)c3)O[C@H](CO[C@@H]3O[C@H](CO)[C@@H](O)[C@H](O)[C@H]3O)[C@H]2OC(=O)/C=C/c2ccc(O)c(O)c2)[C@H](O)[C@H](O)[C@H]1O`, “inactive”.
Regarding `O=S(=O)(O)c1cc(O)c2ccc(Nc3ccccc3)cc2c1`, the Potency entry was “inactive”.
For `Cc1ccc(C=O)cc1C` the value was “inactive”; for `O=P(O)(O)OP(=O)(O)O`, “inactive”.
For `CC(=O)Nc1ccc(S(=O)(=O)Nc2ccc([N+](=O)[O-])cc2)cc1`, the Potency result was “inactive”.
For `OCCCCC(O)CO` (stereo not given) the value was “inactive”; for `CCNC(=O)C1CC(C)CCC1C(C)C` (stereo not given), “inactive”; for `Cc1cccc(C)c1NC(=O)c1ccccc1C(=O)O`, “inactive”.
For `CNC(=O)[C@H]1O[C@@H](n2cnc3c(NCc4cc(Cl)ccc4OCc4cc(C)no4)ncnc32)[C@H](O)[C@@H]1N` the value was “inactive”.
For `CN=C(NC#N)Nc1ccc(C2=NNC(=O)CC2C)cc1` (stereo not given) the value was “inactive”; for `COc1cc2c(cc1OC)[C@@H]1CC(=O)[C@@H](CC(C)C)CN1CC2`, “inactive”; for `Nc1ccc([N+](=O)[O-])c(N)c1`, “inactive”.
Take `O=C(OCC(COC(=O)c1cccnc1)(COC(=O)c1cccnc1)COC(=O)c1cccnc1)c1cccnc1`: the Potency result was “inactive”.
For `NCCS`, the Potency result was “inactive”.
In the case of `OCCC(F)(F)C(F)(F)C(F)(F)C(F)(F)C(F)(F)C(F)(F)C(F)(F)C(F)(F)F`, the Potency entry is “inactive”.
For `CCOCCOC(=O)/C=C/c1ccc(OC)cc1` the value was “inactive”; for `N[C@@H](CCC(=O)Nc1ccc([N+](=O)[O-])cc1)C(=O)O`, “inactive”.
For `COc1cc(NS(=O)(=O)c2ccc(N)cc2)nc(OC)n1` the value was “inactive”.
As to `CC(C)(C)NC(N)=O`, the Potency entry was “inactive”.
Take `COc1ccc(S(=O)(=O)N2c3ccc(Cl)cc3[C@@](O)(c3ccccc3Cl)[C@H]2C(=O)N2CCC[C@@H]2C(N)=O)cc1OC`: the Potency entry is “inactive”.
On to `N#Cc1ccc(C(=O)O)cc1`, for which the Potency result was “inactive”.
For `CC(=O)Nc1ccc(S(=O)(=O)Cl)cc1` the value was “inactive”; for `Nc1cccc(O)c1`, “inactive”; for `O=C1c2ccccc2C(=O)c2cc(S(=O)(=O)O)ccc21`, “inactive”.
As to `CCCCOCCOC(=O)COc1nc(Cl)c(Cl)cc1Cl`, the Potency is 38.9 µM (active).
For `Cc1cccc(OCC(O)CNC(C)(C)C)c1C` (stereo not given) the value was “inactive”; for `O=C1O[C@@H]2[C@@H](O)[C@H](O)O[C@@H]2[C@H]1O`, “inactive”.
Consider `O=C(O)c1ccc(Cl)cc1Cl`, for which the Potency entry is “inactive”.
Regarding `Cc1ccccc1C(=O)Nc1ccc(C(=O)N2CCCC(N(C)C)c3ccccc32)cc1` (stereo not given), the Potency result is “inactive”.
For `CCCCCOC(=O)CCC` the value was “inactive”.
For `CNS(=O)(=O)CCc1ccc2[nH]cc(C3CCN(C)CC3)c2c1` the value was “inactive”.
`C=C1CC/C=C(\C)CC[C@@H]2[C@@H]1CC2(C)C`: the Potency entry was “inactive”.
For `C[C@H](CCC(=O)O)[C@H]1CC[C@H]2[C@@H]3C(=O)C[C@@H]4CC(=O)CC[C@]4(C)[C@H]3CC(=O)[C@]12C` the value was “inactive”.
For `CCN(CC)CC(=O)Nc1c(C)cccc1C` the value was “inactive”.

For the origin of these results see PubChem BioAssay (Tox21).
